Compounds with a hit are over-represented: about 1.8% of the library has one in this group of screens.
TRPML1 inh: inhibitors of human TRPML1 channel; TRPML1-inducible cells, Ca2+ dye fluorescence, FDSS; active compounds read low; inhibition of EC80 agonist-evoked calcium signal; Q9GZU1; activity change, negative = inhibition, % (concentration not given with the values); 390,000 compounds, 0.02% hits; in the data active = activity change below about -50%; inconclusive = between about -30% and that limit;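 note: stimulus is agonist 54-4 at its EC80 concentration; % is set by controls: 0 for no effect and ±100 for the full control effect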
Target sequence (Q9GZU1 whole entry, looked up): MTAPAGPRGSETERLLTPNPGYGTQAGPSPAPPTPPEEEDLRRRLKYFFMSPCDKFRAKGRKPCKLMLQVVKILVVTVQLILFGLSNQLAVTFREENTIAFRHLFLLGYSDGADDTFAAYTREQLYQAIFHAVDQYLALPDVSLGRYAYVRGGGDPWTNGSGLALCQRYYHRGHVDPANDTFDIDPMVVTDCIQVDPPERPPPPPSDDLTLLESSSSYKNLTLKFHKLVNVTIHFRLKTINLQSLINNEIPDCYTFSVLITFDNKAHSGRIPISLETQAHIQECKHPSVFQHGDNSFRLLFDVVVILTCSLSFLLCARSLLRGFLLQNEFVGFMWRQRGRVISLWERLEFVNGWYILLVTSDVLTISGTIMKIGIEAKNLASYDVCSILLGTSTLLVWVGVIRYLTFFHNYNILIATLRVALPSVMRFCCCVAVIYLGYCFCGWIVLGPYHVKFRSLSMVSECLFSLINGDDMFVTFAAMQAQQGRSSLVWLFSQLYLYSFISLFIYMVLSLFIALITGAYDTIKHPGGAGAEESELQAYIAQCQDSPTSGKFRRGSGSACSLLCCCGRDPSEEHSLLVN
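Tet-induced TRPML1-DL cells loaded with Ca8 no-wash calcium dye were read kinetically on FDSS. Compound addition was followed by EC80 agonist 54-4 (4 uM final); inhibition was read over 110 s.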
GLP-1R agonist: agonists of human GLP-1 receptor; AID 624172; P43220; HEK293 GLP-1R CRE-luciferase, luminescence, 4-6 h; cells express a hypersensitive GLP-1R form; 380,000 compounds, 0.007% hits; Potency, µM (doses to about 45.6 µM), for inactives: top-dose activation, most hits filed as activators; note: potency is the fitted concentration of half-maximal effect; % of control where 0% means no effect
TRPML1 agonist: agonists of human TRPML1 channel; Q9GZU1; TRPML1-expressing cells, Ca2+ dye fluorescence, FDSS; activation, % (test concentration not listed); 410,000 compounds, 0.12% hits; AID 624414; in the data active = activation above about 50%; inconclusive = mostly about 30% to 49%; note: 0% is about no effect
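TRPML1-DL cells, Tet-induced overnight (~16 h, 37 degrees C), loaded 45-90 min at room temperature with Ca8 no-wash calcium dye plus quencher. FDSS fluorescence: 10 s baseline, compound pin-transfer, 110 s agonist read, then EC80 54-4 (4uM final) and 110 s antagonist read.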
GLP-1R inv ag: inverse agonists of human GLP-1 receptor; 410,000 compounds, 1.6% hits; HEK293 GLP-1R CRE-luciferase, luminescence, 24 h; GLP-1R form is constitutively active; Potency, µM (titrated, usually from 38.3 µM), without a hit: at the highest dose activity change, negative = inhibition, usual class: inhibitors; note: potency is the fitted concentration of half-maximal effect; % is set by controls: 0 for no effect and ±100 for the full control effect; nearly all actives have a fitted effect of over 55% in size
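Cells are plated, allowed 12 hours at 37 deg C, then treated with compounds for 24 hr before luciferase detection reagent is added and luminescence is read after 12 min at room temperature. The HEK293 line carries constitutively active GLP-1R with a cAMP-responsive reporter.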
HEK293 tox: cytotoxicity counter-screen for GLP-1 receptor inverse agonists; AID 624418; HEK293 cAMP-luciferase reporter cells, luminescence, 24 h; Potency, µM (top dose mostly 38.3 µM), for the others: top-dose activity change, negative = inhibition, most hits filed as inhibitors; 410,000 compounds, 0.13% hits;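 note: loss of luciferase light is scored as toxicity; potency is the fitted concentration of half-maximal effect; % is set by controls: 0 for no effect and ±100 for the full control effect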
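To flag toxic compounds, the library was rerun on cells for 24 hr at 37 deg C and 5% CO2. Viability-linked luminescence was captured 12 min after adding luciferase detection reagent.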
Numbers without * were called inactive. Unless noted, calls come from the whole dose curve; as a rule, active = well fitted curve in the direction sought with a large enough effect; inconclusive = small, poorly fitted or top-dose-only effect, or another doubt; inactive = no such curve, though single readings can be large; an effect the other way counts as inactive or inconclusive.

How did COc1ccc(NC(=O)CN2CCCC2)cc1 do in these assays?
TRPML1 inh: -3.6; GLP-1R agonist: 8.8%; TRPML1 agonist: -0.1; GLP-1R inv ag: -9.2%; HEK293 tox: 0.8%

What do the screens show for `COc1ccc(OC)c(NC(=O)CSc2nnc(C3CCCCC3)n2-c2ccccc2)c1`?
TRPML1 inh: 23.1; GLP-1R agonist: 6.1%; TRPML1 agonist: 1.6; GLP-1R inv ag: 3.98µM*; HEK293 tox: 2.0%

Results for Cc1ccc(OCC(=O)Oc2c(C)cccc2C)cc1 ?
TRPML1 inh: 1.0; GLP-1R agonist: -5.4%; TRPML1 agonist: 0.6; GLP-1R inv ag: -2.4%; HEK293 tox: 2.9%

Results for COc1ccc(C2c3sc(=O)[nH]c3SC3C4CCC(C4)C23)cc1 (configuration not stated) ?
TRPML1 inh: -10.5; GLP-1R agonist: -2.1%; TRPML1 agonist: 1.0; GLP-1R inv ag: -11.8%; HEK293 tox: -7.4%

What do the screens show for `COc1ccc(NC(=O)c2ccc(-c3nc(CSc4ccc(C)cc4)c(C)o3)cc2)cc1Cl`?
TRPML1 inh: -13.7; TRPML1 agonist: 0.6; GLP-1R inv ag: 1.8%; HEK293 tox: 3.0%

How did N#C/C(=C\c1ccc(OCc2cccc(C(=O)O)c2)cc1)C(=O)NCc1ccco1 do in these assays?
TRPML1 inh: -2.9; GLP-1R agonist: -6.1%; TRPML1 agonist: 0.7; GLP-1R inv ag: 8.91µM*; HEK293 tox: -4.7%

What do the screens show for `CC[n+]1c(/C=C2\Sc3ccccc3N2C)ccc2cccc(C)c21`?
TRPML1 inh: -12.2; GLP-1R agonist: -2.5%; TRPML1 agonist: 29.5; GLP-1R inv ag: 12.6µM*; HEK293 tox: inconclusive

Results for CC(C)OCCCNC(=S)N1CCC(C(=O)c2ccc(Cl)cc2)CC1 ?
TRPML1 inh: -5.9; GLP-1R agonist: -1.6%; TRPML1 agonist: 1.3; GLP-1R inv ag: inconclusive; HEK293 tox: -2.8%

How did CCn1c(SCC(=O)Nc2cccc(Cl)c2)nnc1-c1nonc1NC(C)=O do in these assays?
TRPML1 inh: 2.9; TRPML1 agonist: -0.6; GLP-1R inv ag: -10.0%; HEK293 tox: 87.7%

Results for C[C@@H]1C(=O)N(S(=O)(=O)c2ccc([N+](=O)[O-])cc2)[C@H]1c1ccc(F)cc1 ?
TRPML1 inh: 9.5; TRPML1 agonist: 0.7

How did CCCCN(CC)CCNC(=O)c1cn(-c2ccc(Cl)cc2)c(=O)c2ccccc12 do in these assays?
TRPML1 inh: 15.1; GLP-1R agonist: 7.0%; TRPML1 agonist: -0.2; GLP-1R inv ag: 10µM*; HEK293 tox: -29.2%

Results for O=C(OCc1ccccc1)N1CCC2CC1c1cc(-c3ccc(F)cc3)ccc12 (configuration not stated) ?
TRPML1 inh: -16.0; GLP-1R agonist: 15.9%; TRPML1 agonist: 3.4; GLP-1R inv ag: inconclusive; HEK293 tox: 18.0%

What do the screens show for `Clc1ccc2c(N/N=C/c3cccc(Br)c3)ccnc2c1`?
TRPML1 inh: -5.8; GLP-1R agonist: -2.9%; TRPML1 agonist: 2.4; GLP-1R inv ag: 12.6µM*; HEK293 tox: inconclusive

How did Cc1cccc(NC(=O)CN(C)C(=O)c2ccc(N3CCCCCC3)c([N+](=O)[O-])c2)c1C do in these assays?
TRPML1 inh: -12.1; GLP-1R agonist: 13.5%; TRPML1 agonist: 2.1; GLP-1R inv ag: 11.2µM*; HEK293 tox: -22.8%

How did CCc1ccc(NCc2cc3ccc(OC)cc3n(CC(=O)Nc3ccc(F)cc3F)c2=O)cc1 do in these assays?
TRPML1 inh: 8.2; GLP-1R agonist: 2.7%; TRPML1 agonist: 2.6; GLP-1R inv ag: 14.3%; HEK293 tox: 25.3%

How did COc1ccc(S(=O)(=O)NCCc2csc3nc(-c4ccc(OC)c(OC)c4)nn23)cc1C do in these assays?
TRPML1 inh: -13.5; TRPML1 agonist: 1.8; GLP-1R inv ag: 17.9%; HEK293 tox: 1.0%

Results for N#C/C(=C\c1ccc(OCc2ccc(C(=O)O)cc2)cc1)C(=O)NCc1ccccc1 ?
TRPML1 inh: -8.5; GLP-1R agonist: -4.6%; TRPML1 agonist: 0.6; GLP-1R inv ag: 17.3%; HEK293 tox: 0.0%

How did CCCCN(C(=O)c1ccc2c(c1)OCO2)c1ccccc1 do in these assays?
TRPML1 inh: -12.7; GLP-1R agonist: 12.2%; TRPML1 agonist: 1.2; GLP-1R inv ag: 10µM*; HEK293 tox: 4.7%

Results for O=S(=O)(NCC(c1ccco1)N1CCCCC1)c1cccc(C(F)(F)F)c1 (configuration not stated) ?
TRPML1 inh: 7.1; GLP-1R agonist: 3.0%; TRPML1 agonist: 2.1; GLP-1R inv ag: 11.2µM*; HEK293 tox: -1.1%

Results for Cc1ccc(O)c(-c2cc(-c3ccccc3C)[nH]n2)c1 ?
TRPML1 inh: -4.8; GLP-1R agonist: 0.4%; TRPML1 agonist: 0.1; GLP-1R inv ag: 5.62µM*; HEK293 tox: inconclusive

Results for Cc1[nH]c2ccccc2c1C(=O)CN1C(=O)NC(C)(c2ccc(Cl)cc2Cl)C1=O (configuration not stated) ?
TRPML1 inh: -15.2; GLP-1R agonist: 17.1%; TRPML1 agonist: 15.9; GLP-1R inv ag: 12.6µM*; HEK293 tox: inconclusive

What do the screens show for `CCN(CC)CCn1c(=N)n(CC(O)COc2cccc(C)c2)c2ccccc21` (configuration not stated)?
TRPML1 inh: 10.2; GLP-1R agonist: 6.9%; TRPML1 agonist: -0.8; GLP-1R inv ag: inconclusive; HEK293 tox: inconclusive

How did C[C@@H](CO)NC(=O)c1ccc2c3n(nc2c1)-c1ccccc1CO3 do in these assays?
TRPML1 inh: -5.3; GLP-1R agonist: -5.1%; TRPML1 agonist: -0.4; GLP-1R inv ag: 3.55µM*; HEK293 tox: -49.9%

What do the screens show for `Cc1cc(OC(=O)c2cccs2)ccc1C(C)C`?
TRPML1 inh: -15.4; GLP-1R agonist: -2.2%; TRPML1 agonist: -0.4; GLP-1R inv ag: -1.6%; HEK293 tox: -7.1%

What do the screens show for `Cc1cc(C(=O)Nc2cccc(C(=O)O)c2)oc1C`?
TRPML1 inh: -16.6; GLP-1R agonist: -32.0%; TRPML1 agonist: -0.4; GLP-1R inv ag: 1.26µM*; HEK293 tox: -1.0%

How did COc1ccc(-c2n[nH]c(C)c2-c2ccc(Cl)cc2)c(O)c1 do in these assays?
TRPML1 inh: 22.0; GLP-1R agonist: -1.5%; TRPML1 agonist: 2.5; GLP-1R inv ag: inconclusive; HEK293 tox: inconclusive

Results for CCOc1ccc(-n2cc(-c3ccccc3)c3c(NCc4ccccc4)ncnc32)cc1 ?
TRPML1 inh: 34.7; TRPML1 agonist: 2.0; GLP-1R inv ag: inconclusive; HEK293 tox: 2.5%

Results for Cc1cc(-n2c(C)cc(C(=O)CCl)c2C)no1 ?
TRPML1 inh: -4.8; GLP-1R agonist: -3.8%; TRPML1 agonist: 0.5; GLP-1R inv ag: 10µM*; HEK293 tox: inconclusive

Source: PubChem BioAssay
